From PubChem BioAssay AID720518 (National Center for Advancing Translational Sciences (NCATS), 2013)
Results filed as inconclusive are left out. Unmarked numbers belong to inactive results. Calls follow the shape of the full dose curve.

experiment: qHTS for Inhibitors of Cell Surface uPA Generation: Wild-type Protective Antigen (WT-PrAg) Counterscreen for Cherry-picked Compounds; details: cells, WT protective antigen toxicity counterscreen; series mostly up to 115 µM; activity (protection): at the top concentration; also: 0% is about no effect

Structure (SMILES)	activity (protection) [%]
CC1(C)S[C@@H]2[C@H](NC(=O)C(C(=O)O)c3ccccc3)C(=O)N2[C@H]1C(=O)O (stereo not given in full)	1.43
C[C@@H]1O[C@@H](O[C@@H]2C(=O)c3c(O)cc(O)cc3O[C@H]2c2ccc(O)c(O)c2)[C@H](O)[C@H](O)[C@H]1O	-0.724
CC1CCCN(S(=O)(=O)c2cccc([N+](=O)[O-])c2)C1 (stereo not given)	0.828
COc1cc(C(C)=O)ccc1OCc1cn(CC(=O)c2ccc(O)cc2)nn1	-1.14
Clc1ccc(C2=NN=C3COc4ccccc4N3C2)cc1	-1.44
O=C(NNC(=O)c1cccnc1)c1ccncc1	-0.865
Cc1oc(-c2ccccc2F)nc1CS(=O)CC(=O)NCc1ccc(F)cc1 (stereo not given)	-1.42
CC(Sc1nnc2ccccn12)C(=O)NCc1ccc2c(c1)OCO2 (stereo not given)	0.198
CCOc1cc(/C=N/Nc2cc(C)nc3ccc(C)cc23)ccc1O	-0.441
COc1ccc(NS(=O)(=O)c2c(C)n(C)c(=O)n(C)c2=O)cc1OC	-1.24
CNC(=O)[C@@H]1CCC(=O)N1	-1.22
O=C(CCc1ccccc1)NNC(=O)c1cccc(F)c1	-1.65
COc1ccc(CCNC(=O)Cn2cccc2C(=O)c2ccccc2)c(OC)c1	-1.11
O=C(COC(=O)c1ccc2ncsc2c1)NCc1cccc(Cl)c1	-0.608
CN(C)c1ccc(S(=O)(=O)N2CCC(Cc3ccccc3)CC2)cn1	-0.825
C=CCOC(=O)C1=C[C@@H](c2coc3ccccc3c2=O)C[C@@H](OCc2ccc(CO)cc2)O1	-1.44
Nc1ccc(S(=O)(=O)c2ccccc2)nc1	-0.39
CCn1c(CNc2ccc(F)cc2)nnc1SCC(=O)Nc1ccccc1OC	-1.71
Cc1ccc(N2C(=O)c3ccccc3C2(O)c2ccccc2)cc1 (stereo not given)	-0.943
Cc1ccccc1S(=O)Cc1ccc(C(=O)N2CCN(C(=O)c3ccco3)CC2)o1 (stereo not given)	-0.657

Structure (SMILES)	activity (protection) [%]
COc1ccc(C2=Nc3ccccc3C2(O)CCN2C(=O)c3ccccc3C2=O)cc1 (stereo not given)	-1.2
CCOc1ccc(N(CC(=O)Nc2ccc(CC)cc2)S(=O)(=O)c2c(C)[nH]c(=O)[nH]c2=O)cc1	-0.814
COc1cccc(NC(=O)c2nnn(CC(=O)Nc3cc(C)cc(C)c3)c2N)c1	1.77
COc1ccccc1CNC(=O)CCCn1nc(C)c2c(C)n(-c3ccccc3)nc2c1=O	-1.72
COc1ccc(-n2nc(C(=O)Nc3cc(OC)c(OC)c(OC)c3)c3ccccc3c2=O)c(OC)c1	-1.69
CCOC(=O)N1CCc2c(sc3nc4n(c(=O)c23)N=C(C)CS4)C1	-1.1
Cc1ccc(-n2cccc2C(=O)NS(=O)(=O)c2ccc(C)cc2)cc1	-0.321
COc1ccccc1CNC(=O)CCn1c(=O)oc2ccccc21	-0.71
CC(C)(C)NC(=O)C(c1cccs1)N(C(=O)c1csnn1)c1ccccc1F (stereo not given)	-0.113
COCc1c(C(=O)Nc2nc(C)cs2)oc2ccccc12	-2.04
CC1(c2cccc([N+](=O)[O-])c2)CC(C)(C)N(C(=O)c2ccccc2)c2ccccc21 (stereo not given)	-1.21
CCOC(=O)c1ccc(N=Cc2c(O)n(-c3ccc(OC)cc3)c(=S)[nH]c2=O)cc1	0.91
CC(=O)N1CCN(C(=O)CSc2cc(C)c(Br)cc2C)CC1	-0.948
CC(=O)n1cc(/C=N/NC(=O)c2ccc([N+](=O)[O-])cc2)c2ccccc21	-1.78
CCOC(=O)C1=CC[C@@H](c2cc3ccc(OC)cc3n2C)N(S(=O)(=O)c2ccc(C)cc2)[C@H]1C(=O)OCC	-1.05
O=[N+]([O-])c1cccc(-c2noc(-c3cccs3)n2)c1	3.04
CN(Cc1ccc(C(C)(C)C)cc1)C(=O)Cc1ccc(S(=O)(=O)N2CCOCC2)s1	-2.37
COC(=O)C1=C(c2cccc(OC)c2OC)C[C@@H]2CC[C@H]1N2C(=O)NC1CC1	-0.417
Cc1cc(=O)[nH]c2c(C)cc(S(=O)(=O)Nc3ccc(O)cc3)cc12	-1.13
O=C(/C=C/c1cccc(Oc2ccccc2)c1)N1CCOCC1	0.547
